Compound activity deposited in PubChem by several laboratories.
Rows were chosen to be rich in hits. Some 1.4% of all compounds tested hit in one or more screens of this group.
A3G deaminase: inhibitors of human APOBEC3G DNA deaminase | Q9HC16 | recombinant A3G, ssDNA deamination FAM/TAMRA fluorescence | inhibition, % at 20 µM | 0.28% of 330,000 active | AID 493012;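 active means inhibition of at least 40% at 20 µM, with no more than 30% in the related APOBEC3A deaminase screen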;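 further: plate controls were DMSO wells with A3G for no effect and wells lacking A3G enzyme for full effect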
VLA-4 inh: inhibition in a human VLA-4 binding assay. P13612. VLA-4 expressing cells, ligand binding flow cytometry. inhibition, % (about 7 µM as worked out from the volumes in the protocol). 0.2% of 330,000 active; in the data active means inhibition above about 50%
GRK2 inh: blocks RNA aptamer binding to human GRK2; bead flow cytometry, FAM-aptamer displacement from GRK2; AID 488847; P25098; inhibition of aptamer binding, % at 10 µM; 0.59% of 330,000 active;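 active means inhibition of aptamer binding above 40%, roughly 3 SD of noise, on plates passing a quality check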;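 further: median bead fluorescence of bound FAM aptamer so fluorescent compounds give negative values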
Target sequence (P25098 whole entry, looked up): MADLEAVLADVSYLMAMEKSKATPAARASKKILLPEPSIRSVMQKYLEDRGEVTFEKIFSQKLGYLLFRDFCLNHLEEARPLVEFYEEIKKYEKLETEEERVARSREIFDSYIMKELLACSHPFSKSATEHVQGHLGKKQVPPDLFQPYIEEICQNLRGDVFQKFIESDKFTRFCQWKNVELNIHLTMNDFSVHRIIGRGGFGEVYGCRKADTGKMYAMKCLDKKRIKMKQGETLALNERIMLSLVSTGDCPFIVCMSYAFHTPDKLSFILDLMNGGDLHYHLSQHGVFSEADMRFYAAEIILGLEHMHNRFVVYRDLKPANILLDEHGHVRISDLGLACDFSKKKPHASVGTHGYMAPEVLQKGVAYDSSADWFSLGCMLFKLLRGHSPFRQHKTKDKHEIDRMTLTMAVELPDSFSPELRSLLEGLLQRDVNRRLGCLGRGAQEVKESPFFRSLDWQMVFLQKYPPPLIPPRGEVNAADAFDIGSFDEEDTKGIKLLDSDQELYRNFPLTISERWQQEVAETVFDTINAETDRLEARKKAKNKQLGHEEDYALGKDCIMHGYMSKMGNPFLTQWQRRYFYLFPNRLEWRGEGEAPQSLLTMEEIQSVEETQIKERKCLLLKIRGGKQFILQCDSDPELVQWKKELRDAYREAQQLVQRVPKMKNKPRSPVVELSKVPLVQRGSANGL
A3A deaminase: inhibitors of human APOBEC3A DNA deaminase; P31941; recombinant A3A, FAM/TAMRA ssDNA deamination fluorescence; inhibition, % at 20 µM; 0.41% of 330,000 active; AID 493011;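 active means at least 40% inhibition at 20 µM here, with at most 30% in a related deaminase screen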;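 further: plate controls were A3A with DMSO for no effect and wells lacking A3A enzyme for full effect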
A3A conf: confirmation of human APOBEC3A DNA deaminase inhibitors. shares compounds with A3A deaminase. recombinant A3A, ssDNA deaminase UDG fluorescence assay. inhibition, % at 20 µM. 63% of 1,400 active. AID 493151;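 active means inhibition reaching a set limit, 80% of the first screen's cutoff, at 20 µM in any replicate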;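 further: plate controls were DMSO wells with A3A for no effect and wells lacking A3A enzyme for full effect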
UDG A3A counter: UDG inhibition in APOBEC3A counter-screen. shares compounds with A3A deaminase. UDG counterscreen, FAM/TAMRA uracil oligo fluorescence. inhibition, % at 20 µM. 1,000 tested, under 10 active. AID 504714; call rule not given here
* marks the source's active call; other numbers are inactive results.

How did S=c1[nH]c2cnccc2n1Cc1ccccc1 do in these assays?
A3G deaminase: 12.5; VLA-4 inh: 1.4; GRK2 inh: 0.0; A3A deaminase: -3.6

How did Cc1cc(C(=O)Nc2ccc3c(c2)OCO3)no1 do in these assays?
A3G deaminase: -5.2; VLA-4 inh: 15.4; GRK2 inh: 0.0; A3A deaminase: -1.6

Results for CCCCn1c(N)c(N(CCC(C)C)C(=O)C2CC(=O)N(c3cccc(SC)c3)C2)c(=O)[nH]c1=O (stereo not drawn) ?
A3G deaminase: 9.3; VLA-4 inh: -13.9; GRK2 inh: 2.0; A3A deaminase: 45.2*; A3A conf: 0.1

What do the screens show for `CCCCn1c(N)c(N(CC)C(=O)c2ccc(N3CCCC3=O)cc2)c(=O)[nH]c1=O`?
A3G deaminase: -1.2; VLA-4 inh: -1.7; GRK2 inh: 0.0; A3A deaminase: 18.7

What do the screens show for `O=C1C=C(O)c2c(O)cc(O)c(O)c2C1=O`?
A3G deaminase: 8.2; VLA-4 inh: 2.9; GRK2 inh: 4.0; A3A deaminase: 83.4*; A3A conf: 76.0*

What do the screens show for `CCCn1c(CCC(=O)O)ccc1-c1ccc(F)cc1`?
A3G deaminase: 0.0; VLA-4 inh: -11.9; GRK2 inh: 0.0; A3A deaminase: -0.9

Results for C=CCn1c(SCC(=O)NC2CCS(=O)(=O)C2)nnc1-c1ccncc1 (stereo not drawn) ?
A3G deaminase: -14.9; VLA-4 inh: 5.4; GRK2 inh: 0.0; A3A deaminase: -4.4

Results for CCN(CC)CCN1C(=O)C(O)=C(C(=O)c2cccs2)C1c1ccccn1 (stereo not drawn) ?
A3G deaminase: -2.3; VLA-4 inh: 18.3; GRK2 inh: 1.0; A3A deaminase: 0.9

Results for N/C(=N\OC(=O)/C=C/c1ccccc1)c1cccnc1 ?
A3G deaminase: -4.5; VLA-4 inh: 5.1; GRK2 inh: 0.0; A3A deaminase: -0.5

What do the screens show for `Cc1cc(/C=C2/NC(=S)NC2=O)c(C)n1-c1cccnc1`?
A3G deaminase: -3.0; VLA-4 inh: -172.7; GRK2 inh: 0.0; A3A deaminase: 1.3

What do the screens show for `COc1ccc(NC(=O)/C(C#N)=C/c2ccc(-c3ccccc3C(=O)O)o2)cc1`?
A3G deaminase: -11.3; VLA-4 inh: -1.1; GRK2 inh: 2.0; A3A deaminase: -5.4

What do the screens show for `COc1ccc(-c2nnc3sc(C4CCCCC4)nn23)cc1OC`?
A3G deaminase: 16.3; VLA-4 inh: 1.8; GRK2 inh: 0.0; A3A deaminase: 49.4*; A3A conf: 30.4

What do the screens show for `C[n+]1ccccc1/C=C/c1ccccc1Cl`?
A3G deaminase: 14.4; VLA-4 inh: -0.7; GRK2 inh: 0.0; A3A deaminase: 81.3*; A3A conf: 66.5*; UDG A3A counter: -2.7

What do the screens show for `CSCC[C@H](NC(=O)c1ccc(Br)o1)c1nnc2ccccn12`?
A3G deaminase: -3.9; VLA-4 inh: 1.4; GRK2 inh: 3.0; A3A deaminase: -0.9

Results for CC[N+]1(CC(O)COC2CC(C)CC(C)(C)C2)CCOCC1 (stereo not drawn) ?
A3G deaminase: 23.7; VLA-4 inh: -0.2; GRK2 inh: 0.0; A3A deaminase: 43.2*; A3A conf: 75.0*; UDG A3A counter: -4.0

Results for CCc1ccc(/C=C/c2c[nH]c3ccccc23)[n+](CC)c1 ?
A3G deaminase: 20.0; VLA-4 inh: -38.6; GRK2 inh: 0.0; A3A deaminase: 64.5*; A3A conf: 68.7*; UDG A3A counter: 0.0

How did O=C(COC(=O)CC(c1ccccc1)c1ccccc1)NCc1ccccc1 do in these assays?
A3G deaminase: -3.5; VLA-4 inh: 23.7; GRK2 inh: 5.0; A3A deaminase: -1.0

What do the screens show for `Cc1nn(-c2ccccc2)c2nc(-c3ccco3)cc(C(=O)O)c12`?
A3G deaminase: 20.6; VLA-4 inh: -9.3; GRK2 inh: 7.0; A3A deaminase: 67.0*; A3A conf: 48.5*; UDG A3A counter: -1.3

How did Cc1ccccc1/C=C/c1cccc[n+]1C do in these assays?
A3G deaminase: 15.2; VLA-4 inh: -0.7; GRK2 inh: 0.0; A3A deaminase: 84.2*; A3A conf: 69.5*; UDG A3A counter: -3.1

Results for CCCCn1c(N)c(N(CC)C(=O)c2ccc(Cl)c([N+](=O)[O-])c2)c(=O)[nH]c1=O ?
A3G deaminase: 1.9; VLA-4 inh: 2.9; GRK2 inh: 2.0; A3A deaminase: 49.7*; A3A conf: 28.5

Results for CN(C)S(=O)(=O)c1ccc(C(=O)NCC[N+]2(C)CCCCCC2)o1 ?
A3G deaminase: 25.2; VLA-4 inh: 7.2; GRK2 inh: 4.0; A3A deaminase: 93.3*; A3A conf: 72.8*; UDG A3A counter: -1.2

What do the screens show for `CCCCn1c(N)c(N(CCC(C)C)C(=O)c2ccc(N3CCCC3=O)cc2)c(=O)[nH]c1=O`?
A3G deaminase: -0.8; VLA-4 inh: 23.6; GRK2 inh: 0.0; A3A deaminase: 42.7*; A3A conf: 18.2; UDG A3A counter: 3.2

Results for CN1CCC(N(C)S(=O)(=O)c2ccc(NC(=O)COc3ccc([N+](=O)[O-])cc3)cc2)CC1 ?
A3G deaminase: 8.8; VLA-4 inh: 10.5; GRK2 inh: 0.0; A3A deaminase: 49.8*; A3A conf: 51.6*; UDG A3A counter: -1.2

What do the screens show for `O=C(Nc1ccc(Nc2ccccc2)cc1)c1ccc(Cl)cc1[N+](=O)[O-]`?
A3G deaminase: -10.2; VLA-4 inh: 6.6; GRK2 inh: 1.0; A3A deaminase: -1.9

What do the screens show for `N#Cc1ccc(Oc2c(Cl)cncc2Cl)cc1`?
A3G deaminase: -8.6; VLA-4 inh: -16.0; GRK2 inh: 5.0; A3A deaminase: -3.8

What do the screens show for `COc1ccc(NC(=O)/C(C#N)=C\c2ccc(Br)o2)cc1`?
A3G deaminase: 20.9; VLA-4 inh: -5.5; GRK2 inh: 16.0; A3A deaminase: 70.8*; A3A conf: 42.0*; UDG A3A counter: -1.6

Results for Fc1ccc(C2CCCN2Cc2nc(CC3CC3)no2)cc1 (stereo not drawn) ?
A3G deaminase: -2.7; VLA-4 inh: -10.7; GRK2 inh: 5.0; A3A deaminase: 3.5

How did CC(=O)/C=N/Nc1ccccc1 do in these assays?
A3G deaminase: -5.7; VLA-4 inh: -1.6; GRK2 inh: 0.0; A3A deaminase: 4.8

How did COc1ccc(N(CC(=O)NCc2ccc3c(c2)OCO3)S(=O)(=O)c2ccccc2[N+](=O)[O-])c(OC)c1 do in these assays?
A3G deaminase: -2.7; VLA-4 inh: -7.3; GRK2 inh: 0.0; A3A deaminase: 0.7

Results for CC(C)CC[n+]1ccccc1/C=C/c1ccc(N(C)C)cc1 ?
A3G deaminase: -13.1; VLA-4 inh: inactive; GRK2 inh: 0.0; A3A deaminase: 55.6*; A3A conf: 54.1*; UDG A3A counter: -4.0

Results for CCc1cc(=O)oc2cc(OC(C)=O)cc(OC(C)=O)c12 ?
A3G deaminase: 0.7; VLA-4 inh: 4.0; GRK2 inh: 2.0; A3A deaminase: 2.8
